Measurements from PubChem BioAssay (Tox21).
Several values for one entry are separate records, joined by “and”; a condition that tells them apart may be missing. Equal entries are not always repeated. Inconclusive results are not listed. Some compounds were tested as several samples or in several runs, with calls that do not always agree. Activity calls are given as the source filed them. Unless noted, the call rests on the fitted dose curve; in most records, active means well fitted curve in the direction sought with a large enough effect in the repeat runs; inconclusive means weak or mixed curves; inactive means no such curve, though single readings can be large; an effect the other way counts as inactive or inconclusive.

Legend:
[1] = qHTS assay to identify small molecule antagonists of the thyroid receptor (TR) signaling pathway (AID 743065); further: nearly all actives have a fitted effect of over 55% in size; further: potency means the concentration at half of the fitted maximal effect
In short: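 GH3.TRE-Luc rat pituitary cells carrying two TR response elements driving luciferase were plated for 4 h, given compound plus 1 nM T3 (final), and incubated 23.5 h at 37 C. ONE-Glo luminescence measured reporter inhibition; CellTiter-Fluor fluorescence tracked cytotoxicity.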

[2] = tested on: thyroid hormone receptor (rat, GH3 cells); test: qHTS assay to identify small molecule agonists of the thyroid receptor (TR) signaling pathway (AID 743066; calls by dose curve)
[3] = molecular target: Estrogen receptor (Homo sapiens) (UniProt P03372); test: qHTS assay to identify small molecule antagonists of the estrogen receptor alpha (ER-alpha) signaling pathway (AID 743069; active means well fitted curve in the direction sought with a large enough effect in the signal ratio in the repeat runs, not every such curve was filed as active; the % refers to the signal ratio)
In short: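 Screening used a UAS-driven beta-lactamase reporter integrated into HEK293 cells expressing ER-alpha, stimulated with 17beta-estradiol alongside test compounds over 18 hr at 37C; signal came from LiveBLAzer B/G FRET fluorescence.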

[4] = qHTS assay to identify small molecule antagonists of the estrogen receptor alpha (ER-alpha) signaling pathway - cell viability counter screen (AID 743074; calls by dose curve; further: nearly all actives have a fitted effect of over 45% in size; further: potency means the concentration at half of the fitted maximal effect)
[5] = molecular target: Estrogen receptor (Homo sapiens) (UniProt P03372); test: qHTS assay to identify small molecule agonists of the estrogen receptor alpha (ER-alpha) signaling pathway (AID 743075; calls by dose curve)
[6] = molecular target: Estrogen receptor (Homo sapiens) (UniProt P03372); test: qHTS assay to identify small molecule agonists of the estrogen receptor alpha (ER-alpha) signaling pathway using the BG1 cell line (AID 743079); details: BG1Luc4E2 cells, ERE-luciferase agonist, 22 h; further: nearly all actives have a fitted effect of over 20% in size
[7] = qHTS assay to identify small molecule antagonists of the estrogen receptor alpha (ER-alpha) signaling pathway using the BG1 cell line (AID 743080; calls by dose curve;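 further: BG1 cells stimulated with 17beta-estradiol alongside compound; nearly all actives have a fitted effect of over 25% in size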)
In short: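 Endogenous full-length ER-alpha in BG1-Luc-4E2 cells drives a stably integrated 4×ERE luciferase gene; compounds were tested against 17beta-estradiol over 21.5 h, with luminescence and multiplexed viability fluorescence recorded.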

[8] = qHTS assay to identify small molecule antagonists of the estrogen receptor alpha (ER-alpha) signaling pathway using the BG1 cell line - cell viability counter screen (AID 743081);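 further: compound given together with 17beta-estradiol as the ER stimulus; nearly all actives have a fitted effect of over 45% in size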
Aromatase (Homo sapiens) = Aromatase (Homo sapiens) (UniProt P11511); test: qHTS assay to identify aromatase inhibitors (AID 743083); further: nearly all actives have a fitted effect of over 55% in size; further: potency means the concentration at half of the fitted maximal effect
[9] = qHTS assay to identify aromatase inhibitors - cell viability counter screen (AID 743084);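 further: cells stimulated with testosterone during compound exposure; nearly all actives have a fitted effect of over 55% in size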; further: potency means the concentration at half of the fitted maximal effect
On the % scale 0 is the no-effect control and ±100 the full control effect.

Sequence of Estrogen receptor (Homo sapiens) (P03372 whole entry, looked up): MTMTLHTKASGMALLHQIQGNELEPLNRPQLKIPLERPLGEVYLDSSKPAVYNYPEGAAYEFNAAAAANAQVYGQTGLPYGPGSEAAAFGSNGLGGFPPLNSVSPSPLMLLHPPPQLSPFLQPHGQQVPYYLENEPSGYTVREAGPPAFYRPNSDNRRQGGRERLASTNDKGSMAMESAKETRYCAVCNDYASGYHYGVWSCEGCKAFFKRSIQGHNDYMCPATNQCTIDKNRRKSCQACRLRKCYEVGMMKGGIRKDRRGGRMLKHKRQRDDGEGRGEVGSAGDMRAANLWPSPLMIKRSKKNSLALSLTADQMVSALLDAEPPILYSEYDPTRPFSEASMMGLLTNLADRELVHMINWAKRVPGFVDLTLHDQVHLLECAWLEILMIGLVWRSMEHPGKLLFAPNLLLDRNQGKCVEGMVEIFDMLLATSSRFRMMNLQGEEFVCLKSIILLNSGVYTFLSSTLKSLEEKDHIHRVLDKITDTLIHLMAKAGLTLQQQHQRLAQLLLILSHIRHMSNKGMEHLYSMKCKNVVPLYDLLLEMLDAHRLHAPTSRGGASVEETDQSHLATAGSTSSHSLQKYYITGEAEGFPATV
Sequence of Aromatase (Homo sapiens) (P11511 whole entry, looked up): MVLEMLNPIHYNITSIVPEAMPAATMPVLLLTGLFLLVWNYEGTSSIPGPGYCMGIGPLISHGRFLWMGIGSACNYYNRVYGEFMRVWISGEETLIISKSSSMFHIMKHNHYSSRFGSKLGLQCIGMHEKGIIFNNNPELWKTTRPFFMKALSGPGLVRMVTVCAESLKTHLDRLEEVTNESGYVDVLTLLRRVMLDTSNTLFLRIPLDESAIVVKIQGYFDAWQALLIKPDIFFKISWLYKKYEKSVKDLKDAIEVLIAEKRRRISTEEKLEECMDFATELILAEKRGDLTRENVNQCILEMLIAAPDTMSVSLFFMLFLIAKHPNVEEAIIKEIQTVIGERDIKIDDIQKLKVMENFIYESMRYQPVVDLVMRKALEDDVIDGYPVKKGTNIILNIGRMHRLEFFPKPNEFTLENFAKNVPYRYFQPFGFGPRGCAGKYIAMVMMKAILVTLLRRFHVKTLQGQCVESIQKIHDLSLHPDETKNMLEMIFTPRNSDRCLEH

CCOP(=O)(CN(CCO)CCO)OCC
inactive: Potency [1] | Potency [2] | Potency [3] | Potency [4] | Potency [5] | activation ([6]; at 70.3 µM (top of the series)) -2.5% | Potency [7] | Potency [8] | Potency (Aromatase (Homo sapiens)) | Potency [9]

CC(C)(C)c1cc(O)ccc1O
active: Potency [1] 6.68 µM and 61.1 µM and 38.6 µM
inactive: Potency [2] | Potency [3] | Potency [5] | Potency [7] | Potency [8] | Potency [9]
inactive and 26.8 µM (active): Potency [4]
inactive and 26.6 µM (active): Potency (Aromatase (Homo sapiens))

CCOC(=O)C(Cl)Cc1cc(-n2nc(C)n(C(F)F)c2=O)c(F)cc1Cl (centres undefined)
active: Potency (Aromatase (Homo sapiens)) 54.5 µM
inactive: Potency [1] | Potency [2] | Potency [3] | Potency [4] | Potency [5] | Potency [7] | Potency [8] | Potency [9]

COC(=O)c1ccccc1CS(=O)(=O)NC(=O)Nc1nc(OC)cc(OC)n1
inactive: Potency [1] | Potency [2] | Potency [3] | Potency [4] | Potency [5] | activation ([6]; at 70.3 µM (top of the series)) 1.94% | Potency [7] | Potency [8] | Potency (Aromatase (Homo sapiens)) | Potency [9]

CCSC(=O)Cl
inactive: Potency [1] | Potency [2] | Potency [3] | Potency [4] | Potency [5] | Potency [7] | Potency [8] | Potency (Aromatase (Homo sapiens)) | Potency [9]

CN(CCO)CCO
inactive: Potency [1] | Potency [2] | Potency [3] | Potency [4] | Potency [5] | activation ([6]; at 95 µM (top of the series)) -2.37% | Potency [7] | Potency [8] | Potency (Aromatase (Homo sapiens)) | Potency [9]

O=C/C=C/c1ccco1
inactive: Potency [1] | Potency [2] | Potency [3] | Potency [4] | Potency [5] | activation ([6]; at 70.3 µM (top of the series)) 10.7% | Potency [7] | Potency [8] | Potency (Aromatase (Homo sapiens)) | Potency [9]

CCCCOC(C)=O
inactive: Potency [1] | Potency [2] | Potency [3] | Potency [4] | Potency [5] | activation ([6]; at 95 µM (top of the series)) -9.13% | Potency [7] | Potency [8] | Potency (Aromatase (Homo sapiens)) | Potency [9]

C=C(Cl)CCl
inactive: Potency [1] | Potency [2] | Potency [3] | Potency [4] | Potency [5] | activation ([6]; at 70.3 µM (top of the series)) 0.667% | Potency [7] | Potency [8] | Potency (Aromatase (Homo sapiens)) | Potency [9]

N[C@@H]1C[C@H]1c1ccccc1
inactive: Potency [1] | Potency [2] | Potency [3] | Potency [4] | Potency [5] | activation ([6]; at 70.3 µM (top of the series)) 1.81% | Potency [7] | Potency [8] | Potency [9]

CN(C)CCN(C)C
inactive: Potency [1] | Potency [2] | Potency [3] | Potency [4] | Potency [5] | activation ([6]; at 70.3 µM (top of the series)) 18.6% | Potency [7] | Potency [8] | Potency (Aromatase (Homo sapiens)) | Potency [9]

ClCC1CO1 (centres undefined)
inactive: Potency [1] | Potency [2] | Potency [3] | Potency [4] | Potency [5] | activation ([6]; at 70.3 µM (top of the series)) -1.3% and 13.9% | Potency [7] | Potency [8] | Potency (Aromatase (Homo sapiens)) | Potency [9]

CC(Cc1ccccc1)NCCn1cnc2c1c(=O)n(C)c(=O)n2C (centres undefined)
inactive: Potency [1] | Potency [2] | Potency [3] | Potency [5] | activation ([6]; at 70.3 µM (top of the series)) -17.2% | Potency [8] | Potency (Aromatase (Homo sapiens))

COP(=O)(OC)O/C(C)=C/C(=O)N(C)C
inactive: Potency [1] | Potency [2] | Potency [3] | Potency [4] | Potency [5] | activation ([6]; at 95 µM (top of the series)) -7.62% | Potency [7] | Potency [8] | Potency (Aromatase (Homo sapiens)) | Potency [9]

O=P(O)(O)c1ccccc1
inactive: Potency [1] | Potency [2] | Potency [3] | Potency [4] | Potency [5] | activation ([6]; at 70.3 µM (top of the series)) 0.284% | Potency [7] | Potency [8] | Potency (Aromatase (Homo sapiens)) | Potency [9]

CCNc1nc(NCC)nc(SC)n1
inactive: Potency [1] | Potency [2] | Potency [3] | Potency [4] | Potency [5] | activation ([6]; at 70.3 µM (top of the series)) -15.9% | Potency [7] | Potency [8] | Potency (Aromatase (Homo sapiens)) | Potency [9]

Nc1c(Cl)c(F)nc(OCC(=O)O)c1Cl
inactive: Potency [1] | Potency [2] | Potency [3] | Potency [4] | Potency [5] | activation ([6]; at 70.3 µM (top of the series)) -0.92% | Potency [7] | Potency [8] | Potency (Aromatase (Homo sapiens)) | Potency [9]

O=C(Cl)/C=C/C(=O)Cl
inactive: Potency [1] | Potency [2] | Potency [3] | Potency [5] | activation ([6]; at 95 µM (top of the series)) 5.56% | Potency [7] | Potency [8] | Potency (Aromatase (Homo sapiens)) | Potency [9]

CN(C)C1CCCCC1
inactive: Potency [1] | Potency [2] | Potency [3] | Potency [4] | Potency [5] | Potency [7] | Potency [8] | Potency (Aromatase (Homo sapiens)) | Potency [9]

CCN(CCO)CCO
inactive: Potency [1] | Potency [2] | Potency [3] | Potency [4] | Potency [5] | activation ([6]; at 70.3 µM (top of the series)) -3.36% | Potency [7] | Potency [8] | Potency (Aromatase (Homo sapiens)) | Potency [9]

Cc1cc(OC(=O)N(C)C)nn1C(=O)N(C)C
inactive: Potency [1] | Potency [2] | Potency [3] | Potency [5] | activation ([6]; at 70.3 µM (top of the series)) -8.77% | Potency [7] | Potency [8] | Potency (Aromatase (Homo sapiens)) | Potency [9]

COc1ccc(C=O)cc1O
inactive: Potency [1] | Potency [2] | Potency [3] | Potency [4] | Potency [5] | activation ([6]; at 95 µM (top of the series)) 10.8% | Potency [7] | Potency [8] | Potency (Aromatase (Homo sapiens)) | Potency [9]

Cn1c(N)nc2c3cccnc3ccc21
inactive: Potency [1] | Potency [2] | Potency [3] | Potency [4] | Potency [5] | activation ([6]; at 70.3 µM (top of the series)) 9.73% | Potency [7] | Potency (Aromatase (Homo sapiens))
active: Potency [9] 29.1 µM
